A number with no mark means an inactive call. Inconclusive results are not listed. Calls of active or inactive are those of the source. Unless noted, calls come from the whole dose curve.

Experiment [1] concerns the target Thyrotropin receptor (Homo sapiens) (UniProt P16473). The experiment is described as follows: qHTS assay to identify small molecule agonists of the thyroid stimulating hormone receptor (TSHR) signaling pathway (AID 1224843). Note: nearly all actives have a fitted effect of over 45% in size. In a few lines:
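Compounds are titrated over 15 concentrations, in triplicate, onto TSHR-HEK293 cells seeded at 800/well. Plates sit 30 min at room temperature before cAMP-d2 and anti-cAMP cryptate are added; signal is read after a further hour.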
Background: In qHTS, concentration-response curves come from the screen itself.

A short description of experiment [2]: qHTS assay to identify small molecule agonists of the hypoxia (HIF-1) signaling pathway - cell viability counter screen (AID 1224844). Note: nearly all actives have a fitted effect of over 50% in size. In a few lines:
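Cytotoxicity was measured in parallel with the HRE-driven beta-lactamase readout: after 17 hrs of compound exposure at 37C, HRE-bla ME-180 cells received CellTiter-Glo and luminescence was recorded 30 min later.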

Experiment [3] in a line: qHTS assay to identify small molecule agonists of H2AX (AID 1224845; active = well fitted activation curve with a large enough effect in the signal ratio in the repeat runs, not every such curve was filed as active; the % refers to the signal ratio). Summed up:
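Wild-type CHO-K1 cells plated overnight, then exposed 3 hr at 37C to compounds at 15 concentrations (0.76% DMSO). Lysed, then HTRF anti-pH2AX(S139)-cryptate/anti-H2AX-d2 detection after 24 hr at room temperature; emissions 665 and 620 nm.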

Experiment [4] can be described thus: qHTS assay to identify small molecule agonists of the hypoxia (HIF-1) signaling pathway (AID 1224846; active = well fitted activation curve with a large enough effect in the signal ratio in the repeat runs, not every such curve was filed as active; the % refers to the signal ratio). In a few lines: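 Compounds from the Tox21 10K library, dissolved in DMSO, are tested for induction of a hypoxia response element–controlled beta-lactamase reporter in ME-180 cells. Exposure lasts 17 hrs at 37C after a 5 hr settling period, followed by CCF4-AM FRET substrate.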

Experiment [5] can be described thus: qHTS assay to identify small molecule agonists of H2AX - cell viability counter screen (AID 1224847). Note: top concentration of the series differs between compounds; nearly all actives have a fitted effect of over 30% in size. Summed up: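 CHO-K1 wt, 1000 cells/well, o/n 37C; cpds 15 conc, 3 h 37C, 0.76% DMSO; CellTiter-Glo, 30 min RT, luminescence.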
The nature of experiment [6]: qHTS assay to identify small molecule antagonists of the estrogen related receptor (ERR) signaling pathway from Tox21 library (AID 1224848; active = well fitted curve in the direction sought with a large enough effect in the repeat runs; an effect the other way counts as inactive or inconclusive; note: nearly all actives have a fitted effect of over 50% in size; note: potency is the fitted concentration of half-maximal effect). Summed up: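 First, 2,000 ERR cells per well were plated and held 6 h at 37 C/5% CO2. Next, compounds in DMSO were pinned in and left 18 h at 37 C. Finally, ONE-Glo was added and luminescence read after 30 min at room temperature.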

Experiment [7] in a line: qHTS assay to identify small molecule agonists of the estrogen related receptor (ERR) signaling pathway from Tox21 library (AID 1224849). Note: nearly all actives have a fitted effect of over 15% in size. To be noted: ERR reporter cell line, ONE-Glo luciferase, 18 h; at 92.4 µM (top of the series) unless noted. Summed up: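 Cells carrying the ERR reporter were plated and allowed to settle for 6 h, exposed to library compounds for 18 h at 37 C, then lysed with ONE-Glo and luminescence measured.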

Experiment [8] in a line: qHTS RealTime-Glo MT Cell Viability Assay in HepG2 cells - 24 hour (AID 1224867; active = well fitted curve in the direction sought with a large enough effect in the repeat runs; an effect the other way counts as inactive or inconclusive; note: nearly all actives have a fitted effect of over 50% in size). In a few lines:
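HepG2 cells were seeded at 600 cells/well together with NanoLuc luciferase and a cell-permeant prosubstrate, preincubated 5 h at 37 C/5% CO2, then pin-dosed with compounds in DMSO. Nonlytic luminescence from viable cells was read at each time point.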

Experiment [9] is described as follows: qHTS RealTime-Glo MT Cell Viability Assay in HEK293 cells - 32 hour (AID 1224868; active = well fitted curve in the direction sought with a large enough effect in the repeat runs; an effect the other way counts as inactive or inconclusive; note: top concentration of the series differs between compounds; nearly all actives have a fitted effect of over 50% in size). In a few lines:
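HEK293 cells were seeded at 600 cells/well together with NanoLuc luciferase and cell-permeant prosubstrate, preincubated 5 h at 37 C/5% CO2, then given compound in DMSO by pintool. Luminescence from viable-cell prosubstrate reduction was read repeatedly over 40 h.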

Experiment [10] can be described thus: A CellTox Green Cytotoxicity Assay to monitor cytotoxicity in HEK293 cells - 0 hour (AID 1224869; active = well fitted curve in the direction sought with a large enough effect in the repeat runs; an effect the other way counts as inactive or inconclusive; note: nearly all actives have a fitted effect of over 50% in size). In a few lines:
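Cells (HEK293, 600/well) and dye reagent are dispensed together. After 5 h at 37 C, 23 nL compound is pinned in. Plates stay at 37 C for 40 h with fluorescence read at 0h, 8h, 16h, 24h, 32h and 40h.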
% is set by controls: 0 for no effect and ±100 for the full control effect.

Sequence of Thyrotropin receptor (Homo sapiens) (P16473 whole entry, looked up): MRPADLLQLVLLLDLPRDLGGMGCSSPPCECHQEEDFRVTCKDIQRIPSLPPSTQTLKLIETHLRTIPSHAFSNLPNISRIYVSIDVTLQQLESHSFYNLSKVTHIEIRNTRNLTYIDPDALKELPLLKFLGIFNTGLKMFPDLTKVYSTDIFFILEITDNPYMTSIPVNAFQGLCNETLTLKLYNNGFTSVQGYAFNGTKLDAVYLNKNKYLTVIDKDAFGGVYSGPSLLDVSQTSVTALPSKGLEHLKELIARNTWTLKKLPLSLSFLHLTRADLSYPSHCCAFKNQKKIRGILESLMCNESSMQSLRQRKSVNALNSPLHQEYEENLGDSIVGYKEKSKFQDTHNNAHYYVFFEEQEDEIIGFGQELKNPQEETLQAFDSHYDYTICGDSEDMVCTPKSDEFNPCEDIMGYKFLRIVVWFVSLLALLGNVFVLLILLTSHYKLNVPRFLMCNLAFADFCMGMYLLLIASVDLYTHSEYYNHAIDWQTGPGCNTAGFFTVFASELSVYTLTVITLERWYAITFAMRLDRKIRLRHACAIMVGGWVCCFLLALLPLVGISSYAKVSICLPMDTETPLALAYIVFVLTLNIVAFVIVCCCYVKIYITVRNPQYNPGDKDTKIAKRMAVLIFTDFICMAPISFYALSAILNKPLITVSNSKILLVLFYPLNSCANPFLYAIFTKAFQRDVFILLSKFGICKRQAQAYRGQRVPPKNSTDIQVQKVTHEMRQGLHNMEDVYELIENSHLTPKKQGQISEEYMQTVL

With `CC(C)CCCC(C)NCCC(C)C` (stereo not drawn), the compound was classed as inactive in [1], in experiment [3], in experiment [4] and in experiment [8]. The Potency result in experiment [2], in experiment [5], in experiment [6], in [9] and in experiment [10] was “inactive” each time. Further, the activity change, positive = activation in experiment [7] is 1.21% [at 42.5 µM].
On to `CC(=O)O[C@H](CC(=O)[O-])C[N+](C)(C)C`, for which the call in experiment [1], in experiment [3], in [4] and in [8] was inactive. Moreover, the Potency entry in experiment [2], in [5], in experiment [6], in experiment [9] and in experiment [10] was “inactive” in each case. Also, the activity change, positive = activation in [7] is -2.17%.
As to `CCC(C(=O)NC(N)=O)c1ccccc1` (stereo not drawn), the compound was called inactive in experiment [1], in [3], in [4] and in experiment [8]. Also, the Potency result in [2], in experiment [5], in experiment [6], in experiment [9] and in experiment [10] was “inactive” each time. Moreover, the activity change, positive = activation in [7] is -3.04%.
With `COc1ccc2cc(C=O)ccc2c1`, the call in experiment [1], in [3], in experiment [4] and in [8] was inactive. Also, the Potency entry in [2], in experiment [5], in experiment [6], in [9] and in [10] was “inactive” in each case. The activity change, positive = activation in [7] was 3.74% [at 42.5 µM].
Turning to `COc1cc(CCC(C)=O)ccc1O`, the compound was called inactive in experiment [1], in [3], in experiment [4] and in [8]. Moreover, the Potency entry in [2], in experiment [5], in [6], in experiment [9] and in [10] was “inactive” throughout. The activity change, positive = activation in experiment [7] is 3.47%.
Consider `CNc1ncnc2nc[nH]c12`, for which the call in experiment [1], in experiment [3], in [4] and in experiment [8] was inactive. Moreover, the Potency result in [2], in experiment [5], in [6], in experiment [9] and in [10] was “inactive” in each case. In addition, the activity change, positive = activation in experiment [7] is 1.91%.
As to `COC(=O)c1ccc(C(=O)OC)c(C(=O)OC)c1`, the result in [1], in [3], in experiment [4] and in experiment [8] was inactive. The Potency result in [2], in [5], in [6], in [9] and in experiment [10] was “inactive” each time. In addition, the activity change, positive = activation in experiment [7] was -1.41%.
Consider `C=C(C)[C@@H]1CCC2=CC(=O)C[C@@H](C)[C@]2(C)C1`, for which the result in experiment [1], in [3], in experiment [4] and in [8] was inactive. The Potency entry in [2], in [5], in experiment [6], in experiment [9] and in experiment [10] was “inactive” in each case. In experiment [7], the activity change, positive = activation was -3.73%.
On to `C=C(C)C(=O)OCCC(C)OC(=O)C(=C)C` (stereo not drawn), for which the compound was classed as inactive in experiment [1], in [3], in experiment [4] and in [8]. Further, the Potency entry in [2], in [5], in experiment [6], in [9] and in experiment [10] was “inactive” in each case. The activity change, positive = activation in [7] was 3.72%.
On to `COC(=O)[C@H]1[C@H]2C[C@@H]3c4[nH]c5cc(OC)ccc5c4CCN3C[C@H]2C[C@@H](OC(=O)COc2ccc(OC)cc2)[C@@H]1OC`, for which the call in [1], in experiment [3], in [4] and in [8] was inactive. Also, the Potency entry in experiment [2], in [5], in experiment [6], in experiment [9] and in experiment [10] was “inactive” each time. The activity change, positive = activation in [7] was -9.01% [at 42.5 µM].
`CCC(=O)/C=C/c1ccc(OC)cc1`: the outcome in experiment [1], in experiment [3], in [4] and in experiment [8] was inactive. In addition, the Potency entry in [2], in [5], in [6], in experiment [9] and in experiment [10] was “inactive” in each case. In experiment [7], the activity change, positive = activation was -2.91%.
As to `CC1CCN(CCCC(=O)c2ccc(F)cc2)CC1`, the compound was called inactive in experiment [1], in [3], in experiment [4] and in [8]. In addition, the Potency result in [2], in experiment [5], in [6], in experiment [9] and in experiment [10] was “inactive” throughout. The activity change, positive = activation in [7] is 6.1% [at 42.5 µM].
As for `C#CC(C)(O)CC(C)C` (stereo not drawn), the result in [1], in [3], in experiment [4] and in [8] was inactive. Further, the Potency entry in [2], in experiment [5], in experiment [6], in experiment [9] and in experiment [10] was “inactive” throughout. For the same compound, the activity change, positive = activation in experiment [7] was 13.6%.
On to `CCCCCCCCN(C)CCCCCCCC`, for which the compound was classed as inactive in experiment [1], in [3], in [4] and in experiment [8]. The Potency result in experiment [2], in [5], in [6], in [9] and in experiment [10] was “inactive” in each case. For the same compound, the activity change, positive = activation in experiment [7] is 18.3%.
As to `NCCNC(=O)c1ccc(Cl)cn1`, the call in [1], in experiment [3], in [4] and in [8] was inactive. Further, the Potency entry in experiment [2], in experiment [5], in [6], in experiment [9] and in [10] was “inactive” throughout. Moreover, in [7], the activity change, positive = activation was -0.271% [at 42.5 µM].
For `COC(C(=O)O)c1ccccc1` (stereo not drawn), the outcome in [1], in experiment [3], in [4] and in experiment [8] was inactive. The Potency result in [2], in experiment [5], in [9] and in experiment [10] was “inactive” in each case.
Turning to `CCCc1ccccc1O`, the outcome in experiment [1], in [3], in experiment [4] and in experiment [8] was inactive. Further, the Potency result in experiment [2], in experiment [5], in experiment [9] and in experiment [10] was “inactive” each time.
As to `CCCCCCCCCCC1CO1` (stereo not drawn), the result in experiment [1], in experiment [3], in experiment [4] and in [8] was inactive. In addition, the Potency result in experiment [2], in experiment [5], in experiment [9] and in experiment [10] was “inactive” each time.
Take `CC(=O)c1ccc(C)cc1`: the outcome in experiment [1], in experiment [3], in experiment [4] and in experiment [8] was inactive. For the same compound, the Potency result in experiment [2], in [5], in [9] and in [10] was “inactive” each time.
Take `C=C(C)C(=O)NCCC[N+](C)(C)C`: the outcome in experiment [1], in experiment [3], in experiment [4] and in experiment [8] was inactive. Besides, the Potency result in experiment [2], in experiment [5], in experiment [9] and in [10] was “inactive” in each case.
On to `Cc1onc(-c2ccccc2)c1-c1ccc(S(N)(=O)=O)cc1`, for which the outcome in experiment [1], in experiment [3], in [4] and in [8] was inactive. Besides, the Potency entry in experiment [2], in experiment [5] and in experiment [10] was “inactive” each time. For the same compound, the Potency in experiment [6] was 13.3 µM (active). The activity change, positive = activation in experiment [7] is -32.6% [at 42.5 µM].
Take `CCCc1ccc(N)cc1`: the call in experiment [1], in [3], in [4] and in experiment [8] was inactive. The Potency result in experiment [2], in experiment [5], in experiment [9] and in [10] was “inactive” each time.
On to `CC1(C)OC(=O)Nc2ccc(Br)cc21`, for which the call in experiment [1], in experiment [3], in experiment [4] and in experiment [8] was inactive. The Potency result in [2], in experiment [5], in experiment [9] and in experiment [10] was “inactive” throughout.
For the compound `CCCCNc1ccccc1`, the compound was classed as inactive in experiment [1], in experiment [3], in experiment [4] and in experiment [8]. Besides, the Potency result in experiment [2], in experiment [5], in experiment [9] and in [10] was “inactive” in each case.

Source of the values: PubChem BioAssay (Tox21).
